The text below walks through data of PubChem BioAssay (NCI).

Molecules are shown by their SMILES. Compounds without any hit were thinned out: in the full panel of roughly 83,000, 20% have a hit.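 Activity criterion: percent growth below 10, measured after cells in 96-well plates were exposed to a single compound concentration for 48 hours.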 A number with no mark means an inactive call. The source made the active and inactive calls.

For this test, the system named is MDA-MB-468 breast. Nature of the test: NCI-60 one-dose screen, 48 h (100 = growth as untreated, 0 = no growth, -100 = all killed). The note with it: 10 µM unless noted.
With `CCCN1CC(c2ccc(OC)c(OC)c2)=C(c2cn(C(=O)OCC)c3ccccc23)C1=O`, the growth is 6.47% (active).

Turning to `O=C(CN1CCN(c2cc3c(cc2F)c(=O)c(C(=O)O)cn3C2CC2)CC1)N/N=C/c1ccncc1`, the growth is 99.6%.

As to `CCCCOc1ccc(/C=C2/SC(N3CCOCC3)=NC2=O)cc1OCC`, the growth was 97.8%.

As to `Cc1ccc(-c2csc(NC(=O)CCCCl)n2)cc1`, the growth was 93.3%.

In the case of `O=C(Nc1nc2ccc(O)cc2s1)c1cccc(C(F)(F)F)c1`, the growth is 84.6%.

On to `O=C(/C=C\c1ccc2ccccc2n1)c1cc(Cl)ccc1O`, for which the growth was 107%.

Turning to `Cc1cc(N/C=c2\sc3ncnn3c2=O)no1`, the growth is 101%.

As to `N#Cc1c(NC(=O)NCc2ccccc2)sc2c1CCCCC2`, the growth is -25.9% (active).

With `O=C1[C@@H]2Cc3c([nH]c4ccccc34)[C@H](c3c(Cl)cccc3Cl)N2C(=O)CN1C1CCN(Cc2ccccc2)CC1`, the growth was -33.4% (active).

Turning to `COc1ncc(-c2ccc3nc(N)n(-c4ccccc4C(F)(F)F)c(=O)c3c2)cc1S(=O)(=O)Nc1ccc(F)cc1F`, the growth is -37.3% (active).

As for `O=C1/C(=C/C=C/c2ccco2)SC(=S)N1Cc1ccccc1`, the growth was 58.5%.

Turning to `Cc1ccc(N2C(=O)/C(=C/C=C/c3ccco3)SC2=S)cc1`, the growth was 50.7%.

On to `COc1ccc(-c2oncc2-c2cc(OC)c3c(c2)OCO3)cc1`, for which the growth is 10.3%.

For the molecule `O=C1NC(=O)C(CC(=O)n2c(-c3ccccc3)nc3ccccc32)C(=O)N1`, the growth is 98.3%.

As to `COc1ccc(OC)c(CCn2cncc2-c2c[nH]c3ccccc23)c1`, the growth is 41%.

For the molecule `O=C(O)c1ccc(-n2cc(CNc3ccc(Oc4ccccc4)cc3)c(-c3ccccc3)n2)cc1`, the growth is 99.8%.

Take `CCOC(=O)CC1C(COC(=O)NC)OC(n2cnc3c(NC(=O)Nc4ccccc4)ncnc32)C1O[Si](C)(C)C(C)(C)C` (stereo not given): the growth is 61.9%.

For `O=C(O)COc1ccc(Cl)cc1C1CCCCC1`, the growth is 97.6%.

Regarding `CCN1CCN(Cc2ccc(NC(=O)Nc3nc(-c4cc(OC)c(OC)c(OC)c4)cs3)cc2C(F)(F)F)CC1`, the growth is -0.339% (active).

Turning to `Cc1ccc(CNS(=O)(=O)/N=C2\NC(=O)NC2=C(Cl)Cl)cc1`, the growth was 1.67% (active).

`C[C@H]1[C@H](C)CC[C@]2(COC(=O)c3cccnc3)CC[C@]3(C)C(=CC[C@@H]4[C@@]5(C)CCCNC(C)(C)[C@@H]5CC[C@]43C)[C@H]12`: the growth is 42.5%.

On to `CCCCCCCCn1ccc2cc(NC(=O)CN=[N+]=[N-])ccc21`, for which the growth is 105%.

`COc1ccc(-c2cnc(-c3ccc(Cl)cc3)[nH]2)cc1OC`: the growth is 84.7%.

On to `O=C(Cn1c[n+](CC(=O)c2ccc([N+](=O)[O-])cc2)c2ccccc21)Nc1cccc2cccnc12`, for which the growth is 9.02% (active).

In the case of `O=C(/C=C/c1cccc([N+](=O)[O-])c1)c1ccc(Nc2nc(N3CCCCC3)nc(N3CCCCC3)n2)cc1`, the growth was 121%.

For the molecule `CCS(=O)(=O)OCCO[C@H]1Cc2cc3ccc(=O)oc3cc2OC1(C)C`, the growth is 97.9%.

`COc1cccc(-c2nn(-c3ccccc3)cc2-c2ccnc(N3CCOCC3)c2)c1`: the growth was 69.2%.

On to `CCCCCCCCCCCCCC(=O)Oc1ccc[nH]c1=O`, for which the growth is 89.4%.

Regarding `CCCCCCCCCCOC(C)=O`, the growth was 110%.

As for `c1ccc(C(NC2CC3CCC2C3)c2ccccc2)cc1` (stereo not given), the growth was 96.8%.

In the case of `CCN1CCN(c2nc(C)cc(N(CCNc3ccnc4cc(Cl)ccc34)Cc3ccc4c(c3)OCO4)n2)CC1`, the growth was -65.3% (active).

With `NC(CCl)=NCC12CC3CC(CC(C3)C1)C2`, the growth was -31.3% (active).

In the case of `O=C1/C(=C/c2c[nH]c(=O)[nH]c2=O)SC(=S)N1Cc1ccccc1`, the growth is 109%.

Turning to `COc1ccc(Cl)cc1NC(=O)c1cc2c([nH]1)-c1nc(N)sc1CCC2`, the growth was 103%.

As for `CCCCCCCCCCCCCCCCCCOc1cccc(CCOP(=O)(O)OCC[N+](C)(C)C)c1`, the growth is 94.2%.

`CCOC(=O)c1cc2c(n1Cc1cc(OC)c(OC)c(OC)c1)-c1oncc1CCC2`: the growth was 15.7%.

As to `C/C(=N\NC(=S)Nc1ccccc1)c1ccccn1`, the growth was -10.2% (active).

With `CC/C=C1/C(=O)C=C[C@@H]1C/C=C\CCCC(=O)O`, the growth is 73.5%.

Regarding `COc1ccc(Br)c2c1C(=O)CC2`, the growth was 107%.

On to `COc1ccc(OC)c(NC(=O)/C(C#N)=C/c2ccco2)c1`, for which the growth was 85.2%.
